PubChem BioAssay AID1159580 (chemical genetic matrix, 2015)
The campaign covered roughly 5,500 compounds. About 2,000 (36%) were called active. About 18% were inconclusive and are not listed. Cut-off read from the data, not from the text of the source: active = normalized growth mostly below about 0.91 (no sharp cut-off); inconclusive = no clear call, values can overlap the other calls; inactive = mostly above about 0.92. Some of the results follow.

Experiment: chemical genetic growth profiling, strain panel (AID 1159580);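 note: tested at 20 µM; growth read once vehicle control cultures reached saturation at 30 °C; 1 = growth at the plate median or of vehicle wells; lower values mean less growth of the strain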
Conditions: S. cerevisiae deletion strains, growth OD

Measured: normalized growth

CC(C)(C)C(=O)NC(=S)N/N=C\c1cc(Cl)cc(Cl)c1O
inactive: locus YAR019C, strain CDC15, hits give low values 0.924 | locus YBL105C, strain PKC1, hits give low values 0.937 | locus YBR135W, strain CKS1, hits give low values 0.907 | locus YBR136W, strain MEC1, hits give low values 0.936 | locus YBR160W, strain CDC28, hits give low values 0.94 | locus YDL017W, strain CDC7, hits give low values 0.94 | locus YDL028C, strain MPS1, hits give low values 0.927 | locus YDL101C, strain DUN1, hits give low values 0.949 | locus YDL108W, strain KIN28, hits give low values 0.936 | locus YDL132W, strain cdc53, hits give low values 0.961 | locus YDR052C, strain DBF4, hits give low values 0.945 | locus YDR054C, strain cdc34, hits give low values 0.918 | locus YDR226W, strain ADK1, hits give low values 0.958 | locus YFL009W, strain cdc4, hits give low values 0.924 | locus YFL029C, strain CAK1, hits give low values 0.923 | locus YFR003C, strain YPI1, hits give low values 0.947 | locus YFR028C, strain CDC14, hits give low values 0.938 | locus YIL147C, strain SLN1, hits give low values 0.933 | locus YJL128C, strain PBS2, hits give low values 0.974 | locus YJR016C, strain ILV3, hits give low values 0.922 | locus YKL193C, strain SDS22, hits give low values 0.921 | locus YMR001C, strain CDC5, hits give low values 0.919 | locus YMR277W, strain FCP1, hits give low values 0.926 | locus YNL006W, strain LST8, hits give low values 0.924 | locus YNL161W, strain CBK1, hits give low values 0.932 | locus YNL207W, strain RIO2, hits give low values 0.953 | locus YNL222W, strain SSU72, hits give low values 0.926 | locus YOL078W, strain AVO1, hits give low values 0.916 | locus YOR329C, strain SCD5, hits give low values 0.949 | locus YPL209C, strain IPL1, hits give low values 0.93 | locus YPR025C, strain CCL1, hits give low values 0.928 | locus YPR106W, strain ISR1, hits give low values 0.969 | locus YPR111W, strain DBF20, hits give low values 0.954 | strain NNK1, hits give low values 0.958
active: locus YDL214C, strain PRR2, hits give low values 0.333 | locus YDR477W, strain SNF1, hits give low values 0.566 | locus YER123W, strain YCK3, hits give low values 0.167 | locus YER133W, strain GLC7, hits give low values 0.48 | locus YFR019W, strain FAB1, hits give low values 0.365 | locus YGR040W, strain KSS1, hits give low values 0.546 | locus YGR052W, strain FMP48, hits give low values 0.346 | locus YGR092W, strain DBF2, hits give low values 0.165 | locus YHR030C, strain SLT2, hits give low values 0.278 | locus YHR079C, strain IRE1, hits give low values 0.144 | locus YHR082C, strain KSP1, hits give low values 0.277 | locus YHR205W, strain SCH9, hits give low values 0.248 | locus YJL095W, strain BCK1, hits give low values 0.2 | locus YJL157C, strain FAR1, hits give low values 0.215 | locus YJR066W, strain TOR1 (second series), hits give low values 0.149 | locus YJR066W, strain TOR1, hits give low values 0.182 | locus YKL048C, strain ELM1, hits give low values 0.439 | locus YKL067W, strain YNK1, hits give low values 0.286 | locus YKL101W, strain HSL1, hits give low values 0.237 | locus YKL203C, strain TOR2, hits give low values 0.332 | locus YLR113W, strain HOG1, hits give low values 0.245 | locus YLR133W, strain CKI1, hits give low values 0.224 | locus YLR403W, strain SFP1, hits give low values 0.35 | locus YML070W, strain DAK1, hits give low values 0.285 | locus YMR205C, strain PFK2 (second series), hits give low values 0.221 | locus YNL020C, strain ARK1, hits give low values 0.19 | locus YNL183C, strain NPR1, hits give low values 0.269 | locus YNL307C, strain MCK1 (second series), hits give low values 0.18 | locus YOL136C, strain PFK27, hits give low values 0.242 | locus YOR061W, strain CKA2, hits give low values 0.245 | locus YOR119C, strain RIO1, hits give low values 0.547 | locus YOR231W, strain MKK1, hits give low values 0.173 | locus YPL031C, strain PHO85, hits give low values 0.498 | locus YPL153C, strain RAD53, hits give low values 0.27 | locus YPL204W, strain HRR25, hits give low values 0.249 | locus YPL256C, strain CLN2, hits give low values 0.285 | strain TSCII, hits give low values 0.768
